Among the test systems are SR leukemia; RPMI-8226 leukemia; OVCAR-8 ovarian; OVCAR-5 ovarian; SK-OV-3 ovarian; IGROV1 ovarian; OVCAR-3 ovarian; HS 578T breast; NCI/ADR-RES ovarian; T-47D breast; BT-549 breast; MDA-MB-435 melanoma; SW-620 colon; MCF7 breast; HCT-116 colon; HCC-2998 colon; KM12 colon; OVCAR-4 ovarian.
Holding throughout (test): NCI-60 one-dose screen, 48 h (100 = growth as untreated, 0 = no growth, -100 = all killed)
Common to all, as to settings: 10 µM unless noted

Molecules are shown by their SMILES. About 83,000 compounds went through this panel and 20% of them were active in at least one assay; those are over-represented in the sample as a whole.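 Growth was measured after 48 h exposure to one concentration of compound in 96-well plates. Values under 10 count as active.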 Unmarked numbers belong to inactive results. Calls of active or inactive are those of the source.

Consider `CCCc1cc(=O)oc2c(C(=O)CC(C)C)c(O)c(CC=C(C)C)c(O)c12`, for which the growth is 14.3% in the assay with SR leukemia; -12.6% (active) with RPMI-8226 leukemia; 22.3% with OVCAR-8 ovarian; 53.8% in the assay on OVCAR-5 ovarian; 23.3% in the assay with SK-OV-3 ovarian; 36.9% with IGROV1 ovarian. The growth with OVCAR-3 ovarian is 13.6%; in the assay on HS 578T breast, 28.1%; with NCI/ADR-RES ovarian, 0.191% (active); in the assay with T-47D breast, 13.5%; in the assay on BT-549 breast, 1.17% (active); with MDA-MB-435 melanoma, 24.3%. Besides, the growth in the assay with SW-620 colon is 27.4%; in the assay with MCF7 breast it was 7.3% (active); with HCT-116 colon, 14.3%; in the assay with HCC-2998 colon it was 11%; in the assay on KM12 colon, 18.9%.
Take `C=C1SC(=Nc2ccccc2Cl)N(C(=O)c2sc3ccccc3c2Cl)C1(C)C`: the growth in the assay on SR leukemia was 65.4%; in the assay on RPMI-8226 leukemia it was 4.32% (active); in the assay with OVCAR-5 ovarian, 92.4%; in the assay on OVCAR-4 ovarian it was 29.8%; with SK-OV-3 ovarian, 58.6%; in the assay on IGROV1 ovarian, 297%. Also, the growth is 39.6% in the assay on OVCAR-3 ovarian; 73.5% in the assay with HS 578T breast; 31.7% with NCI/ADR-RES ovarian; 34.7% with T-47D breast; 85.2% with BT-549 breast; 99.1% with MDA-MB-435 melanoma. The growth in the assay with SW-620 colon was 68%; with MCF7 breast it was 21.2%; in the assay with HCT-116 colon it was 54%; in the assay on HCC-2998 colon, 72.9%; with KM12 colon it was 29%.
With `CCOC(=O)/C=C1\S/C(=N\Nc2cc(=O)[nH]c3ccc(Br)cc23)N(c2ccccc2)C1=O`, the growth in the assay with SR leukemia is 3.76% (active); with RPMI-8226 leukemia it was -12.5% (active); with OVCAR-8 ovarian it was 72.2%; in the assay on OVCAR-5 ovarian, 102%; in the assay on SK-OV-3 ovarian, 110%; with IGROV1 ovarian it was 58.7%. The growth with OVCAR-3 ovarian is -17% (active); in the assay on HS 578T breast it was 74.7%; with NCI/ADR-RES ovarian, 97.1%; in the assay on T-47D breast, 7.62% (active); with BT-549 breast, 75.1%; in the assay on MDA-MB-435 melanoma, 94.5%. The growth in the assay with SW-620 colon is 27.8%; in the assay with MCF7 breast it was 22.2%; in the assay on HCT-116 colon it was 27.1%; in the assay with HCC-2998 colon, 110%; in the assay on KM12 colon, 88.5%.
Regarding `O=C(/C=C/c1cccc(Oc2ccccc2)c1)c1ccc(Nc2nc(Nc3ccc(F)cc3)nc(Nc3ccc(Cl)cc3)n2)cc1`, the growth was -14.9% (active) with SR leukemia; 25.4% with RPMI-8226 leukemia; 104% in the assay with OVCAR-8 ovarian; 99.5% in the assay on OVCAR-5 ovarian; 120% in the assay with SK-OV-3 ovarian; 94% with IGROV1 ovarian. Also, the growth in the assay on OVCAR-3 ovarian was 104%; in the assay on HS 578T breast, 109%; with NCI/ADR-RES ovarian, 96.8%; with T-47D breast it was 95.4%; in the assay on BT-549 breast, 104%; with SW-620 colon it was 104%. The growth was 89.6% in the assay with MCF7 breast, 95.1% in the assay with HCT-116 colon, 67.1% with HCC-2998 colon and 105% with KM12 colon.
`O=C(Nc1cccnc1Nc1ccccc1)c1cn(Cc2cccc(Oc3ccccc3)c2)nn1`: the growth is 26.6% in the assay with SR leukemia; 57.2% in the assay with RPMI-8226 leukemia; 103% in the assay on OVCAR-5 ovarian; 86.9% with OVCAR-4 ovarian; 77.1% in the assay with SK-OV-3 ovarian; 78.1% in the assay with IGROV1 ovarian. In addition, the growth is 52.6% in the assay on OVCAR-3 ovarian; 40.8% with HS 578T breast; 33.8% in the assay with NCI/ADR-RES ovarian; 71.3% in the assay with T-47D breast; 66.2% in the assay on BT-549 breast; -19.3% (active) in the assay on MDA-MB-435 melanoma. The growth in the assay with SW-620 colon was 42.4%; in the assay on MCF7 breast, 23.5%; in the assay on HCT-116 colon it was 33.1%; in the assay with HCC-2998 colon, 90.1%; in the assay on KM12 colon it was 35%.
As to `N#Cc1ccc(/C=C/c2cn(-c3ccccc3)nc2-c2cccc([N+](=O)[O-])c2)cc1`, the growth in the assay with SR leukemia was 66.5%; in the assay with RPMI-8226 leukemia, 74.8%; with OVCAR-5 ovarian, 64.2%; in the assay on OVCAR-4 ovarian, 33.1%; with SK-OV-3 ovarian, 69.8%; in the assay with IGROV1 ovarian, 51.2%. Further, the growth was 70% with OVCAR-3 ovarian; 76.2% in the assay on HS 578T breast; 62.8% in the assay on NCI/ADR-RES ovarian; 75% in the assay with T-47D breast; 40.5% with BT-549 breast; 61.2% in the assay with MDA-MB-435 melanoma. The growth is 57.1% with SW-620 colon; 58.7% with MCF7 breast; 30.1% in the assay with HCT-116 colon; 82% with HCC-2998 colon; 65.7% in the assay with KM12 colon.
As for `CC(O)CNC(Cc1ccccc1)c1ccc2c(c1)OCO2` (configuration not stated), the growth in the assay on SR leukemia is 101%; with OVCAR-8 ovarian it was 97.1%; in the assay with OVCAR-5 ovarian it was 59.6%; with OVCAR-4 ovarian it was 102%; with SK-OV-3 ovarian, 66.2%; in the assay with IGROV1 ovarian it was 101%. Further, the growth with OVCAR-3 ovarian is 98.7%; in the assay with HS 578T breast it was 103%; in the assay on NCI/ADR-RES ovarian, 94.7%; in the assay on T-47D breast it was 47.2%; in the assay with BT-549 breast it was 57.9%; in the assay on MDA-MB-435 melanoma, 99.6%. Also, the growth in the assay with SW-620 colon was 92.8%; with MCF7 breast, 91.5%; in the assay with HCT-116 colon, 62.1%; with HCC-2998 colon, 104%; in the assay with KM12 colon, 99.3%.
In the case of `COc1ccc(C2CC(c3ccccc3)=NN2C(=O)c2cc(OC)c(OC)c(OC)c2)cc1O` (configuration not stated), the growth is 29.8% in the assay with SR leukemia; 24.4% in the assay with OVCAR-8 ovarian; 60.1% in the assay on OVCAR-5 ovarian; 42% with OVCAR-4 ovarian; 54.9% in the assay on SK-OV-3 ovarian; 3.37% (active) with IGROV1 ovarian. Further, the growth in the assay on OVCAR-3 ovarian is 17%; in the assay on HS 578T breast it was 23.5%; with NCI/ADR-RES ovarian, -11.9% (active); with T-47D breast it was 70.9%; in the assay on BT-549 breast it was 39.7%; in the assay on MDA-MB-435 melanoma, -7.61% (active). Further, the growth is 32.1% with SW-620 colon; 20.3% in the assay with MCF7 breast; 13.8% in the assay on HCT-116 colon; -1.27% (active) with HCC-2998 colon; 26.3% in the assay with KM12 colon.
For the molecule `COc1ccc(CN2C(=O)OC(C)(COC(C)=O)C2=O)cc1` (configuration not stated), the growth with SR leukemia was 94%; in the assay with OVCAR-8 ovarian, 104%; in the assay on OVCAR-5 ovarian, 97.2%; with OVCAR-4 ovarian, 104%; in the assay with SK-OV-3 ovarian, 97.3%; in the assay with IGROV1 ovarian it was 107%. Besides, the growth is 112% with OVCAR-3 ovarian; 108% with HS 578T breast; 109% in the assay with NCI/ADR-RES ovarian; 91.9% with T-47D breast; 107% in the assay with BT-549 breast; 107% in the assay on MDA-MB-435 melanoma. Also, the growth in the assay on SW-620 colon is 107%; in the assay on MCF7 breast, 96.3%; in the assay on HCT-116 colon, 93.5%; in the assay on HCC-2998 colon it was 100%; with KM12 colon, 112%.

The values above are taken from PubChem BioAssay (NCI).
